This is an account of results in PubChem BioAssay (NCI).

Each structure is given as a SMILES string. About 83,000 compounds went through this panel and 20% of them were active in at least one assay; those are over-represented in the sample as a whole.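 Method: cells in 96-well plates; compound added at one concentration; 48 h incubation; percent growth measured; values under 10 scored active.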 Values without a mark were called inactive. Active and inactive are the calls of the source.

Some test systems named below: SK-MEL-2 melanoma; SN12C renal; UO-31 renal; TK-10 renal; ACHN renal; CAKI-1 renal; A498 renal; CCRF-CEM leukemia; MOLT-4 leukemia.
Holding throughout (test): NCI-60 one-dose screen, 48 h (100 = growth as untreated, 0 = no growth, -100 = all killed)
Holding throughout (conditions): 10 µM

For `COc1cc(-c2nc3ccccc3[nH]2)ccc1OCC(=O)N=Nc1c(O)[nH]c2ccccc12`, the growth with SK-MEL-2 melanoma is 103%; with SN12C renal, 83.2%; in the assay on UO-31 renal, 89.3%; in the assay with TK-10 renal, 136%; in the assay with ACHN renal, 101%; with CAKI-1 renal, 94.2%. Moreover, the growth is 95.2% in the assay on A498 renal, -25.3% (active) in the assay on CCRF-CEM leukemia and 65.9% with MOLT-4 leukemia.
Consider `CCc1ccc(-c2nnc(COc3ccc(-c4nc5cc(Cl)c(Cl)cc5[nH]4)cc3OC)o2)cc1`, for which the growth is 87.8% with SK-MEL-2 melanoma; 21.9% in the assay on SN12C renal; 91.1% with UO-31 renal; 75.7% in the assay with TK-10 renal; 31% in the assay with ACHN renal; 78.6% with CAKI-1 renal. Besides, the values for the growth in the assay on A498 renal, with CCRF-CEM leukemia and in the assay with MOLT-4 leukemia were 65.2%, 63.5% and 69.8%, respectively.
Take `N#Cc1c(-c2ccccc2)nc(SCC(=O)N2CCOCC2)[nH]c1=O`: the growth in the assay on SK-MEL-2 melanoma was 107%; in the assay with SN12C renal, 99.1%; in the assay with UO-31 renal it was 71.9%; with TK-10 renal it was 110%; in the assay on ACHN renal it was 98.5%; in the assay on CAKI-1 renal, 94.1%. The growth in the assay on A498 renal is 93.5%; in the assay on CCRF-CEM leukemia, 95.1%; with MOLT-4 leukemia, 83.5%.
For the compound `Cc1nc(N)sc1Sc1nc2ccc(Cl)cc2c(=O)n1-c1ccc(Oc2ccccc2)cc1`, the growth with SK-MEL-2 melanoma is 96.9%; with SN12C renal, 73.9%; in the assay with UO-31 renal it was 61.8%; in the assay on TK-10 renal it was 89%; in the assay with ACHN renal, 78.5%; with CAKI-1 renal it was 73.5%. For the same compound, the results for the growth in the assay on A498 renal, with CCRF-CEM leukemia and in the assay with MOLT-4 leukemia were 39.9%, 41.5% and 44.3%, respectively.
In the case of `CC1=CC2OC34COC3CC(OC(=O)C(F)(F)F)C4(C)C2(C)CC1` (stereo not given), the growth in the assay on SK-MEL-2 melanoma is 104%; in the assay on SN12C renal, 98.4%; in the assay with UO-31 renal, 99.5%; in the assay with TK-10 renal it was 101%; with ACHN renal, 98.4%; in the assay with CAKI-1 renal, 102%. Besides, the values for the growth in the assay on A498 renal, with CCRF-CEM leukemia and in the assay on MOLT-4 leukemia were 79.6%, 101% and 113%, respectively.
With `CC(=O)Oc1c(C)c(C)c2c(c1C)CCC(C)(CC(=O)OCCCCCCCCCCC[P+](c1ccccc1)(c1ccccc1)c1ccccc1)O2` (stereo not given), the growth with SK-MEL-2 melanoma was -88.7% (active); in the assay with SN12C renal, -82.3% (active); in the assay on UO-31 renal, -5.35% (active); with TK-10 renal, -97% (active); in the assay on ACHN renal it was -95.4% (active); with CAKI-1 renal it was -76.3% (active). The growth in the assay with A498 renal is -20.5% (active); in the assay with CCRF-CEM leukemia it was 3.68% (active); in the assay with MOLT-4 leukemia it was -23.6% (active).
For `FC(F)(F)c1ccc(-c2cnc(Br)nc2NC2CCCCCC2)cc1`, the growth was 13.2% with SK-MEL-2 melanoma; 21.9% in the assay on SN12C renal; 34.7% in the assay with UO-31 renal; 36.6% in the assay with TK-10 renal; 10.4% with ACHN renal; 72.6% in the assay on CAKI-1 renal. Besides, the growth in the assay with A498 renal was 81.3%; in the assay on CCRF-CEM leukemia it was 28.5%; with MOLT-4 leukemia, 57%.
With `C=CCN1C(=O)/C(=C\c2ccc3c(c2)CCC3)SC1=S`, the growth in the assay on SK-MEL-2 melanoma was 94.6%; in the assay with SN12C renal it was 102%; in the assay on UO-31 renal, 85.6%; with TK-10 renal it was 108%; in the assay on ACHN renal it was 97.1%; in the assay on CAKI-1 renal, 97.5%. The figures for the growth in the assay with A498 renal, in the assay on CCRF-CEM leukemia and in the assay on MOLT-4 leukemia were 98.9%, 103% and 85.9%, respectively.
Turning to `COc1ccc2nc(C)cc(Nc3ccc(Cl)cc3)c2c1`, the growth with SK-MEL-2 melanoma was 104%; with SN12C renal, 97.4%; with UO-31 renal it was 91.1%; in the assay on TK-10 renal, 109%; in the assay with ACHN renal, 105%; with CAKI-1 renal, 101%. The growth was 103% in the assay with A498 renal, 94.5% with CCRF-CEM leukemia and 110% in the assay with MOLT-4 leukemia.
Turning to `CCCCC(=O)N(c1ccc(Nc2c3ccccc3nc3cc([N+](=O)[O-])ccc23)cc1)S(C)(=O)=O`, the growth in the assay on SK-MEL-2 melanoma was 109%; with SN12C renal, 69.3%; in the assay with UO-31 renal, 36.7%; in the assay on TK-10 renal, 95.8%; in the assay on ACHN renal, 43.1%; in the assay on CAKI-1 renal, 59.9%. Further, the figures for the growth in the assay on A498 renal, in the assay on CCRF-CEM leukemia and with MOLT-4 leukemia were 78.8%, 33.2% and 22.8%, respectively.
Turning to `COc1cc(-c2nc3ccc(C)cc3[nH]2)ccc1OCc1nnc(-c2ccc(CC(C)C)cc2)o1`, the growth in the assay with SK-MEL-2 melanoma is 97.3%; with SN12C renal, 92%; in the assay with UO-31 renal, 77.8%; in the assay with TK-10 renal, 119%; in the assay with ACHN renal, 107%; with CAKI-1 renal, 95.1%. For the same compound, the growth was 81.8% in the assay on A498 renal, 80.3% with CCRF-CEM leukemia and 82.4% in the assay on MOLT-4 leukemia.
For the compound `COc1ccc(CCc2nc3cc(-c4c(C)noc4C)ccc3n2CCN2CCOCC2)cc1`, the growth in the assay with SK-MEL-2 melanoma was 49.6%; in the assay with SN12C renal it was 31.2%; in the assay with UO-31 renal it was 4.71% (active); with TK-10 renal, 24%; in the assay with ACHN renal it was -0.152% (active); in the assay on CAKI-1 renal it was 57.2%. The growth with A498 renal is 58.6%; in the assay on CCRF-CEM leukemia, 42.7%; in the assay on MOLT-4 leukemia, 73%.
`COC(=O)c1ccc(Cn2ccc(=O)[nH]c2=O)cc1`: the growth in the assay with SK-MEL-2 melanoma is 100%; with SN12C renal it was 104%; in the assay with UO-31 renal it was 89.3%; in the assay with TK-10 renal, 104%; in the assay with ACHN renal, 107%; in the assay on CAKI-1 renal it was 97.4%. Besides, the growth in the assay on A498 renal was 120%; in the assay on CCRF-CEM leukemia, 92%; with MOLT-4 leukemia, 89.3%.
Turning to `CCNC(=S)NN`, the growth in the assay with SK-MEL-2 melanoma is 128%; in the assay on SN12C renal it was 81.7%; in the assay on UO-31 renal, 68.4%; in the assay with TK-10 renal, 130%; in the assay on ACHN renal, 96.4%; in the assay on CAKI-1 renal, 90.1%. Also, the growth in the assay with A498 renal was 91.2%; with CCRF-CEM leukemia it was 46.2%; in the assay with MOLT-4 leukemia it was 73.3%.
In the case of `COc1cc(C(c2c[nH]c3ccccc23)N2CCCC2)ccc1OCc1ccccc1` (stereo not given), the growth in the assay with SK-MEL-2 melanoma is 81.6%; in the assay on SN12C renal, 74.9%; in the assay with UO-31 renal it was 24.7%; with TK-10 renal, 76.6%; in the assay with ACHN renal, 73.2%; in the assay on CAKI-1 renal, 53.3%. The growth with A498 renal is 71.6%; with CCRF-CEM leukemia it was 16.2%; in the assay on MOLT-4 leukemia, 26.1%.
